# Measurements: PubChem BioAssay AID2613 (National Center for Advancing Translational Sciences (NCATS), 2010)
# Records with an inconclusive call do not appear. A call without a number means that no potency is given here. Active and inactive are the calls of the source. Calls follow the shape of the dose curve; as a rule, active = well fitted inhibition curve with a large enough effect; inconclusive = small, poorly fitted or top-dose-only effect; inactive = flat fitted curve, though single readings scatter.
# Molecular target: Lysosomal acid glucosylceramidase (Homo sapiens) (UniProt P04062)
# Test: qHTS Assay for Inhibitors and Activators of N370S glucocerebrosidase as a Potential Chaperone Treatment of Gaucher Disease: Activity in N370S Spleen Homogenate Using a Red Fluorescent Substrate
# Conditions: red fluorogenic substrate; series mostly up to 49.6 µM
# Description: NIH Chemical Genomics Center [NCGC]
# NIH Molecular Libraries Probe Production Centers Network [MLPCN]
# Assay Submitter (PI): Wei Zheng
# Glucocerebrosidase (GC) catalyzes the hydrolysis of beta-glucocerebroside to glucose and ceramide in lysosomes. Mutations in the glucocerebrosidase gene result in Gaucher disease, an autosomal recessive lysosomal storage disorder. Many of the mutations encountered in patients with Gaucher disease are missense alterations that may cause misfolding, decreased stability and/or mistrafficking of this lysosomal protein. […] These inhibitors include iminosugar analogs and three non-iminosugar inhibitors identified from a previous HTS of 62,000 compounds with the wild type recombinant enzyme. However, the enhancement of enzyme activity by the chaperone action of an enzyme inhibitor must be balanced against the direct inhibition of the enzyme. An enzyme activator could also function as a chaperone by binding to the enzyme and helping to correct its misfolding and mistrafficking. While activators for GC have not yet been identified, they may have better therapeutic potential than inhibitors. Therefore the discovery and development of chemical activators may provide a new strategy for the chaperone therapy.
# We have optimized a new assay using N370S mutant GC derived from the spleen of a Gaucher patient. […] In addition, the MLPCN compound library has expanded, which increases the chance of finding new and better probes.
# This confirmation assay tests for compound activity in spleen homogenate from a patient homozygous for the N370S mutation using an alternate resorufin-based substrate.
# NCGC Assay Protocol Summary:
# This is a fluorogenic enzyme assay with resorufin-beta-D-glucopyranoside as the substrate and mutant N370S glucocerebrosidase from human spleen homogenate as the enzyme preparation. Upon the hydrolysis of this fluorogenic substrate, the resulting product, […] which can be detected by a standard fluorescence plate reader. Data were normalized to the controls for basal activity (without enzyme) and 100% activity (with enzyme). The AC50 values were determined from concentration-response data modeled with the standard Hill equation.
# Assay buffer: 50 mM citric acid (titrated with potassium phosphate to pH 5.0), 100 mM potassium chloride, 10 mM sodium chloride, 1 mM magnesium chloride, 0.01% Tween-20.
# 1536-well assay protocol:
# (1) Add 2 ul/well of spleen homogenate (27 ug final)
# (2) Add 23 nL compounds in DMSO solution. The final titration was 0.5 nM to 58 uM.
# (3) Add 2 ul of substrate (1 mM final)
# (4) Incubate at 37C for 40 min.
# (5) Add 2 ul stop solution (1M NaOH and 1M Glycine mixture, pH 10)
# (6) Detect the assay plate in a ViewLux plate reader (PerkinElmer) with Ex=365 nm and Em=440nm.
# Keywords: Glucocerebrosidase, beta-glucosidase, Gaucher Disease, pharmacological chaperone, chaperone therapy, high throughput screening, glucocerebrosidase inhibitor, MLSMR, MLSCN, NIH Roadmap, qHTS and NCGC
# Chain of Lysosomal acid glucosylceramidase (Homo sapiens) (P04062 whole entry N409S): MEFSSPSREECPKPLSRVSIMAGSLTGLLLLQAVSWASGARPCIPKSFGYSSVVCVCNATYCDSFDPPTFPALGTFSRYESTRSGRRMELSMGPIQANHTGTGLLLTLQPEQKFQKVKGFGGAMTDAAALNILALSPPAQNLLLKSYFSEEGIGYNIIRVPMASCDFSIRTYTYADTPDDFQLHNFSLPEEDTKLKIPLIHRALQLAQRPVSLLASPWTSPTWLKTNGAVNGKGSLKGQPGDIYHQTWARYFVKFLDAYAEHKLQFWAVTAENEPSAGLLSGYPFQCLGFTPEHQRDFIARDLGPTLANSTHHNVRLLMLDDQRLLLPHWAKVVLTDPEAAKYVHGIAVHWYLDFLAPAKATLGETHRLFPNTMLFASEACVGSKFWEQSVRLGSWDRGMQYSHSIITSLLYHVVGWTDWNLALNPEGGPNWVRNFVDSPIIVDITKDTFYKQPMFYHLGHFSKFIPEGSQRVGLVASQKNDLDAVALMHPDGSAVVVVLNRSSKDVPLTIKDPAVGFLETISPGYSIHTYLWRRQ
row,SMILES,Potency
1,Cc1cc(Nc2cccc(Cl)c2)nc2ccc(NC(=O)C3CCC(C)CC3)cc12 (stereo not given),inactive
2,Oc1ccccc1Nc1nc(NCC2CCCO2)c2ccccc2n1 (stereo not given),inactive
3,Cc1cc(C)n2ncc(C(=O)Nc3cccc(O)c3)c2n1,inactive
4,CC1(C)CC(=O)C2=C(C1)c1c(ccc3ccccc13)NC2c1ccc(Br)o1 (stereo not given),inactive
5,CC(C)(C)C(=O)OCCNc1nc(-c2ccccc2)nc2ccccc12,3.98 µM (active)
6,Cc1cc(N2CCOCC2)nc2ccc(NC(=O)C3CCC(C)CC3)cc12 (stereo not given),3.16 µM (active)
7,Cc1cc(C)cc(N(CC(=O)NC2CCC(C)CC2)S(=O)(=O)c2c(C)[nH]c(=O)[nH]c2=O)c1 (stereo not given),0.562 µM (active)
8,CCOc1ccccc1NC(=O)CN(c1ccc(C)cc1)S(=O)(=O)c1c(C)noc1C,inactive
9,Cc1ccc(S(=O)(=O)Nc2ccc(C(=O)NCc3ccccc3)cc2)cc1,inactive
10,O=c1cc(N2CCCCC2)c(-c2ccccc2)nn1Cc1c(Cl)cccc1Cl,inactive
11,CC(=O)Nc1ccc(NC(=O)COc2ccccc2C(=O)Nc2cccc(Cl)c2Cl)cc1,inactive
12,COc1ccc(Nc2nc(-c3cccs3)nc3ccccc23)cc1,2.51 µM (active)
13,O=C(Nc1cc(Br)ccc1O)c1cnn2c(C(F)F)cc(C3CC3)nc12,inactive
14,Cc1ccc(C)c(N2CCN(C(=O)CCC(=O)Nc3ccc4nc(N5CCOCC5)cc(C)c4c3)CC2)c1,15.8 µM (active)
15,CCC(C)NC(=O)COC(=O)c1ccccc1OCC(=O)Nc1ccc(Br)cc1 (stereo not given),inactive
16,Cc1cc(N2CCOCC2)nc2ccc(NC(=O)c3ccco3)cc12,inactive
17,COc1cccc(NC(=O)CSc2nc3ccccc3c(=O)n2Cc2cccs2)c1,inactive
18,COc1ccccc1C(=O)COC(=O)c1ccccc1OCC(=O)Nc1ccc(SC(F)F)cc1,inactive
19,Cc1cc(N2CCCCC2)nc2ccc(NC(=O)C3CCC(C)CC3)cc12 (stereo not given),17.8 µM (active)
20,O=S(=O)(c1ccc(Cl)cc1)N1CCN(c2nc(-c3cccs3)nc3ccccc23)CC1,0.891 µM (active)

row,SMILES,Potency
1,N#Cc1ccccc1Sc1ccccc1C(=O)OCC(=O)NC12CC3CC(CC(C3)C1)C2,inactive
2,Clc1ccccc1-c1nccc(NCc2ccccc2)n1,3.55 µM (active)
3,COc1cccc(NC(=S)N(CCCN2CCOCC2)Cc2cn(C)c3ccccc23)c1,4.47 µM (active)
4,COc1ccccc1NC(=O)COc1ccccc1C(=O)Nc1ccccc1,inactive
5,Cc1cc(C)cc(N(CC(=O)NC2CCCCCC2)S(=O)(=O)c2c(C)[nH]c(=O)[nH]c2=O)c1,0.794 µM (active)
6,COC(=O)c1ccccc1NC(=O)c1ccc2c(c1)C(=O)N(Cc1ccccc1)C2=O,inactive
7,COc1ccccc1OCC(=O)Nc1oc(-c2ccccc2)c(-c2ccccc2)c1C#N,inactive
8,CCOc1ccc(N(CC(=O)Nc2ccc(C)cc2)S(=O)(=O)c2c(C)[nH]c(=O)[nH]c2=O)cc1,12.6 µM (active)
9,Cc1ccc(NC(=O)COc2ccccc2C(=O)Nc2ccccc2)cc1Cl,inactive
10,O=C(COc1ccccc1C(=O)c1cnn(-c2ccccc2)c1)Nc1ccccc1,inactive
11,COc1cc(OC)cc(C(=O)N[C@H](C(=O)OCC(=O)Nc2cccc(F)c2)C(C)C)c1,inactive
12,Cc1cc(C)n2ncc(C(=O)Nc3ccc(Cl)c(Cl)c3)c2n1,inactive
13,c1ccc2c(NCC3CCCO3)nc(N3CCOCC3)nc2c1 (stereo not given),inactive
14,CCc1ccc(NC(=O)c2cnn3c(C(F)F)cc(C)nc23)cc1,inactive
15,Cc1cc(N2CCOCC2)nc2ccc(NC(=O)CCC3CCCC3)cc12,15.8 µM (active)
16,COc1cc2c(cc1NC(=O)COC(=O)[C@@H](NC(=O)c1ccccc1)C(C)C)oc1ccccc12,inactive
17,Cc1cc(N2CCN(c3ncccn3)CC2)nc2ccc(NC(=O)C3CCC(C)CC3)cc12 (stereo not given),5.01 µM (active)
18,N=c1c2c(-c3ccccc3)c(-c3ccccc3)n(Cc3ccco3)c2ncn1CCCn1ccnc1,7.94 µM (active)
19,Cc1cc(N2CCOCC2)nc2ccc(NC(=O)CCC(=O)NC3CCCCC3)cc12,inactive
20,O=C(/C=C/c1ccc(O)cc1)c1ccc(O)cc1O,4.47 µM (active)
